Only some compounds are listed: those with a hit (about 19% of all), similar ones and a draw of the others.
IL-1B inflam inh: blocks inflammasome-driven IL-1 beta release | THP-1 LPS/ATP IL-1B secretion, AlphaLISA, 16 h; active compounds read low | activity change, % at 57.5 µM | 360,000 tested, 4.7% active; in the data active = activity change below about -50%; inconclusive = mostly about -30% to -49%; also: % is scaled to controls: 0 for no effect and ±100 for the full control effect
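THP-1 cells pretreated 1 hr with compounds (up to 57.5 uM final), then stimulated with LPS (250 ng/mL final) plus ATP (1.25 mM final); secreted IL-1B measured by AlphaLISA after 16 hr, decreased signal indicating inhibition.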
DT40 TDP1 no CPT: qHTS for Inhibitors of human tyrosyl-DNA phosphodiesterase 1 (TDP1): qHTS in cells in absence of CPT | DT40 Tdp1-/- hTDP1 cells, no CPT, ATP luminescence, 48 h | Potency, µM (top dose mostly 46.2 µM), for the others: at the highest dose activity change, negative = growth inhibition, actives largely listed as inhibitors | 420,000 tested, 15% active; also: potency is read from the fitted curve at half-maximal effect; % is scaled to controls: 0 for no effect and ±100 for the full control effect; nearly all actives have a fitted effect of over 55% in size
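Growth of hTDP1-complemented DT40 Tdp1-knockout cells is measured by ATP luminescence after at least 48 hr compound exposure at 37 °C, with DMSO substituting for the 20 nM CPT used in the parallel screen.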
DT40 TDP1 CPT: growth inhibition of DT40 Tdp1-/-;hTDP1 cells with camptothecin (screen for TDP1 inhibitors) | chicken DT40 Tdp1-/-;hTDP1 cells + 20 nM CPT, ATP luminescence, 48 h | Potency, µM (titrated, usually from 46.2 µM), for the others: at the top dose activity change, negative = growth inhibition, most hits filed as inhibitors | 420,000 tested, 12% active | AID 686979; also: potency is read from the fitted curve at half-maximal effect; % is scaled to controls: 0 for no effect and ±100 for the full control effect; nearly all actives have a fitted effect of over 55% in size
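Chicken DT40 Tdp1-/- cells stably complemented with human TDP1 were seeded at 400 cells/well in medium containing 20 nM camptothecin, exposed to pin-transferred compounds, and grown at 37 °C for at least 48 hr. Viability was read as ATP luminescence.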
TGFb SMAD3 inh: inhibitors of TGF-b signaling. Potency, µM (doses to about 46.1 µM), without a hit: at the top dose activity, negative = inhibition, actives largely listed as inhibitors. AID 588855. HepG2 CAGA-GFP TGF-b/SMAD3 reporter, GFP fluorescence, 18 h; TGF-beta stimulated, 500 pg/mL final. 410,000 tested, 1.2% active; also: potency is read from the fitted curve at half-maximal effect; % is scaled to controls: 0 for no effect and ±100 for the full control effect; nearly all actives have a fitted effect of over 65% in size
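Read-out: total well GFP (ex488/em500-530) summed from mean per-cell fluorescence. Cells: HEPG2 CAGA-GFP, 1% FBS DMEM, 18 h at 37 degrees C with 500 pg/mL final TGF-beta. Unstimulated wells served as the full-inhibition control; stimulated DMSO wells = 0%.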
HepG2 tox: kills HepG2 cells in TGF-b inhibitor counter-screen | HepG2 CAGA-GFP viability, ATP luminescence, 18 h | Potency, µM (top dose mostly 46.1 µM), for the others: at the top dose activity change, negative = cytotoxicity, most hits filed as cytotoxic | 410,000 tested, 0.76% active | AID 588856; also: potency is read from the fitted curve at half-maximal effect
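CellTiter-Glo luminescence gave cytotoxicity after 18 hours at 37 degrees C. The cells were HepG2 CAGA-GFP in 1% FBS DMEM, stimulated with 500 pg/mL TGF-beta after compound addition. %Activity was normalised to no-cell wells (complete cell-killing) and DMSO (no toxicity), and curves were fitted and classified.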
TDP1 block: inhibitors of human tyrosyl-DNA phosphodiesterase TDP1. Q9NUW8. recombinant TDP1, AlphaScreen DNA substrate cleavage. Potency, µM (highest dose often 130 µM), for inactives: at the top dose activity change, negative = inhibition, actives largely listed as inhibitors. 350,000 tested, 0.28% active. AID 485290; also: potency is read from the fitted curve at half-maximal effect; % is scaled to controls: 0 for no effect and ±100 for the full control effect; nearly all actives have a fitted effect of over 40% in size
Target sequence (Q9NUW8 whole entry, looked up): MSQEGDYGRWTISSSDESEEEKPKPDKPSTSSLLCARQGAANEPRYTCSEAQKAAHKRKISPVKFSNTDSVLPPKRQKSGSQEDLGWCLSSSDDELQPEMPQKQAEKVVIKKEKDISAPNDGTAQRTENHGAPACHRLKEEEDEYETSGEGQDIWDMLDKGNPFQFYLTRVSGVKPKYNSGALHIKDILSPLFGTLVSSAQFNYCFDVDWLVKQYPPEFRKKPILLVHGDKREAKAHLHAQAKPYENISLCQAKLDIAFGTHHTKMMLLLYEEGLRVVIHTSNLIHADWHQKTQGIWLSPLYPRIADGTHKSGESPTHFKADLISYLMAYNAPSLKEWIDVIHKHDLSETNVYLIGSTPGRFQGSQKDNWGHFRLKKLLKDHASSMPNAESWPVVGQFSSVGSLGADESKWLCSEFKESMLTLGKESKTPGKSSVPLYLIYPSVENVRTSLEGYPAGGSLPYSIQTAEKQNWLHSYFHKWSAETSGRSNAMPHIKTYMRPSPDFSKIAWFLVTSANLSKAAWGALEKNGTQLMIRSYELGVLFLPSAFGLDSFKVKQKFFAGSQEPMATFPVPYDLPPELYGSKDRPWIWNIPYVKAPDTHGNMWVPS
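Recombinant E. coli-expressed Tdp1 (1 nM) preincubated with compound 15 min at RT, then 5'-biotin/3'-phosphotyrosine-FITC DNA substrate (15 nM) added for 5 min. AlphaScreen beads (10 ug/ml) added, 10 min RT; tyrosine-FITC cleavage read as signal loss.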
An asterisk follows results filed as active; ? = inconclusive; . = no result given; [ ] = another dose, or the depositor's remark. Unless noted, calls follow the shape of the dose curve; as a rule, active = well fitted curve in the direction sought with a large enough effect; inconclusive = small, poorly fitted or top-dose-only effect, or another doubt; inactive = no such curve, though single readings can be large; an effect the other way counts as inactive or inconclusive.

SMILES | IL-1B inflam inh | DT40 TDP1 no CPT | DT40 TDP1 CPT | TGFb SMAD3 inh | HepG2 tox | TDP1 block
CC(C)Cn1c(N)c(C(=O)COC(=O)c2cc(F)cc(F)c2)c(=O)n(C)c1=O | 23 | ? | -25% | 0% | 9% | -1%
CC1(C(=O)Nc2cccc(C#N)c2)CCN1C(=O)C1(c2ccccc2)CC1 (stereo unspecified) | 21 | ? | 5.2µM* | 0% | -5% | .
CC1CCC2C(=O)N(c3ccc(Cc4ccncc4)cc3)C(=O)C2C1 (stereo unspecified) | 0 | 10µM* | 5.8µM* | ? | -31% | 1%
COc1ccc(Cl)cc1NC(=O)C(=O)NCc1ccc(Cl)cc1 | . | -27% | -19% | 2% | -13% | 1%[2.28 µM]
CCN(Cc1ccccc1)S(=O)(=O)c1ccc2c(c1)CC(C)N2C(=O)C1CCC1 (stereo unspecified) | . | 18µM* | ? | -31% | 5% | 1%
COc1cc(Cl)ccc1OC1(C)CCN(Cc2cccn2-c2nccs2)C1 (stereo unspecified) | -19 | 21µM* | 12µM* | -27% | -29% | .
CN1C(C(=O)Nc2ccc(OC(F)(F)F)cc2)=CC(c2cccs2)=NS1(=O)=O | -4 | 3.7µM* | ? | ? | 10% | 8%
O=C(NCC(=O)N1CCN(Cc2c(F)cccc2Cl)CC1)c1cccc(Cl)c1 | -8 | 16µM* | 6.5µM* | -3% | -29% | -4%
CCOC(=O)c1cc(-c2ccccc2)n(-c2cccc(C(=O)Nc3cccc(SC)c3)c2)c1C | . | -10% | -13% | 0% | -5% | 5%
O=C(/C=C/Nc1ccc(Oc2ccccc2Cl)cc1)c1ccco1 | -23 | 15µM* | 18µM* | -23% | -29% | 0%
CCCCCCC(=O)OCC(=O)c1ccc2c(c1)NC(=O)CO2 | -20 | 13µM* | 8.2µM* | 0% | -2% | 0%
COc1ccc(C)c2sc(N(CCCN(C)C)C(=O)c3ccc4c(c3)OCCO4)nc12 | ? | ? | ? | ? | -74% | .
COc1cc(C(=O)OCC(=O)NCc2ccc(F)cc2)ccc1OCC(C)C | -7 | 16µM* | ? | 3% | -4% | 2%
CC(C)[C@@H](CC(=O)N[C@@H]1CCCC[C@H]1C(=O)N[C@H](CC(=O)N[C@@H](CCC(=O)O)CC(=O)O)Cc1c[nH]c2ccccc12)NC(=O)C[C@H](Cc1c[nH]c2ccccc12)NC(=O)[C@@H]1CNCC[C@H]1N | . | . | . | . | . | -11%
O=C(O)c1cccc2sc3cc(Cl)ccc3c(=O)c12 | 12 | 2% | 3% | -11% | 6% | 1%
Cc1ccc(C(=O)NC(=S)N2CCCCCC2)cc1 | -23 | -2% | -18% | -5% | 0% | -1%[56.1 µM]
CCOc1cc(N2CCOCC2)c(OCC)cc1NC(=O)CN1CCc2ccccc2C1 | 2 | 18µM* | 23µM* | -13% | -12% | 11%
C=CCNc1nc(Cl)nc(Nc2ccc([N+](=O)[O-])cc2)n1 | 13 | 14% | 0% | 10% | 11% | 2%
O=C1COCCN1 | . | . | . | -12% | -2% | 7%
CN(C)S(=O)(=O)N(CC(=O)Nc1ccc(Br)cc1F)c1ccccc1 | . | . | . | -3% | -18% | -5%
CC(C)c1ccc(CN2CCC(n3nccc3NC(=O)C3CCCC3)CC2)cc1 | -19 | ? | ? | -8% | -11% | .
CCOC(=O)C(C)Sc1nc2c(c(=O)[nH]c(=O)n2C)n1CCc1ccccc1 (stereo unspecified) | -11 | -23% | -20% | 23% | -27% | 1%

Source: PubChem
